Compounds without any hit were thinned out: in the full panel of roughly 83,000, 20% have a hit.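 Negative percent growth values reflect cell death: -40 means 40% of the cells present at the start died, and -100 means all died.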 Calls of active or inactive are those of the source. Rule for the calls: active = growth percent below 10; inactive = the rest.
What was measured:
Test in all cases: NCI-60 one-dose screen, 48 h (100 = growth as untreated, 0 = no growth, -100 = all killed)
Settings in all cases: 10 µM unless noted
[1] = tested on: HCT-15 colon
[2] = tested on: HT29 colon
[3] = tested on: SNB-75 CNS
[4] = tested on: SNB-19 CNS
[5] = tested on: U251 CNS
[6] = tested on: PC-3 prostate
[7] = tested on: SK-MEL-5 melanoma
[8] = tested on: UACC-62 melanoma
[9] = tested on: LOX IMVI melanoma
[10] = tested on: SK-MEL-28 melanoma
[11] = tested on: SK-MEL-2 melanoma
[12] = tested on: EKVX NSCLC
[13] = tested on: SN12C renal
[14] = tested on: UO-31 renal
[15] = tested on: TK-10 renal
[16] = tested on: ACHN renal
[17] = tested on: CAKI-1 renal
[18] = tested on: A498 renal
[19] = tested on: CCRF-CEM leukemia
[20] = tested on: MOLT-4 leukemia

Measured: growth

c1ccc(Cn2cc3c(c2-c2ccccc2)CCc2cnoc2-3)cc1
inactive: [1] 48.6% | [2] 30.1% | [4] 70.6% | [5] 55.5% | [6] 82.5% | [7] 78.8% | [8] 43.1% | [9] 66.1% | [10] 59.5% | [11] 93.4% | [12] 80.1% | [13] 101% | [14] 80.1% | [15] 101% | [16] 101% | [17] 84.1% | [18] 54% | [19] 48.3% | [20] 58.5%
active: [3] 4.38%

CCOC(=O)NC(=S)n1oc(=O)c2ccccc21
inactive: [1] 103% | [2] 105% | [3] 94.7% | [4] 104% | [5] 98.6% | [6] 98.3% | [7] 108% | [8] 93.3% | [9] 96.8% | [10] 103% | [11] 110% | [12] 101% | [13] 102% | [14] 82.2% | [15] 109% | [16] 101% | [17] 90.4% | [18] 103% | [19] 101% | [20] 95.9%

CCOC(=O)/C(=C(/C)NCC(C)C)c1cc(O)c(O)c2c(C)cc(=O)[nH]c12
inactive: [1] 29.8% | [2] 111% | [3] 78.2% | [4] 50.9% | [5] 46.8% | [6] 34.3% | [7] 43.2% | [8] 66.8% | [9] 38.1% | [10] 71% | [11] 69.1% | [12] 89.3% | [13] 42.9% | [14] 59.3% | [15] 77.7% | [16] 47.8% | [17] 51.4% | [18] 79.2% | [19] 11.2% | [20] 10.5%

C=C(C)[C@@H]1CC[C@]2(COC3CCCCO3)CC[C@]3(C)[C@H](CC[C@@H]4[C@@]5(C)C=C(C=O)C(=O)C(C)(C)[C@@H]5CC[C@]43C)[C@@H]12 (stereo not given in full)
active: [1] -30% | [2] -54.2% | [3] -16.3% | [4] -71.4% | [5] -73.6% | [6] -57.7% | [7] -97.5% | [8] -74.9% | [9] -88.9% | [10] -68.7% | [11] -40.9% | [12] -60% | [13] -48.8% | [14] -86.8% | [15] -82.5% | [16] -59.2% | [17] -40.8% | [18] -95% | [19] -34.9% | [20] 3.64%

O=C(/C=C/c1ccccc1Cl)c1cccc(OCCCCOc2cccc(C(=O)/C=C/c3ccccc3Cl)c2)c1
inactive: [1] 103% | [2] 96.9% | [3] 86% | [4] 100% | [5] 90.3% | [6] 91.1% | [7] 99.5% | [8] 85.5% | [9] 102% | [10] 99.7% | [11] 110% | [12] 107% | [13] 95.8% | [14] 83.9% | [15] 118% | [16] 98.4% | [17] 93.4% | [18] 109% | [19] 91.8% | [20] 93.9%

Cc1ccc(-c2csc(NC(=O)CSc3nc(N)cc(N)n3)n2)cc1
active: [7] 2.45%
inactive: [1] 75.2% | [2] 87.8% | [3] 81.1% | [4] 64.2% | [5] 78.1% | [6] 70.5% | [8] 55.1% | [9] 60.2% | [10] 88.7% | [11] 51.6% | [12] 46.4% | [13] 82.9% | [14] 64.1% | [15] 78.9% | [16] 65.8% | [17] 79% | [18] 66.3% | [19] 50% | [20] 44.4%

CCCCC#Cc1c(I)n(C2OC(CO[Si](C)(C)C(C)(C)C)C3OC(C)(C)OC32)c(=O)n(C(=O)c2ccccc2)c1=O (stereo not given)
inactive: [3] 93.3% | [4] 72.3% | [6] 43% | [7] 78.7% | [8] 55.1% | [11] 43% | [12] 74.8% | [13] 57.8% | [16] 50.6% | [17] 26.9% | [18] 87.9%
active: [1] 8.46% | [2] 0.292% | [5] -33.2% | [9] -65.2% | [10] -42.9% | [14] -49.4% | [15] -11.4% | [19] -7.06% | [20] 1.98%

COCCn1cc(-c2csc(-c3c[nH]c4ccccc34)n2)c2cccnc21
active: [7] 8.9%
inactive: [1] 25.8% | [2] 11.6% | [3] 20.5% | [4] 65.5% | [5] 35.5% | [6] 29.6% | [8] 54.8% | [9] 34.1% | [10] 64.4% | [11] 18.3% | [12] 31.8% | [13] 64.3% | [14] 44% | [15] 34.9% | [16] 49.6% | [17] 56.2% | [18] 17.7% | [19] 36.7% | [20] 25.7%

CCOC(=O)C1=C(CC(O)c2ccc(OC)cc2OC)NC(=O)NC1c1ccccc1 (stereo not given)
inactive: [1] 110% | [2] 100% | [3] 87.3% | [4] 99.8% | [5] 106% | [6] 95.3% | [7] 95.5% | [8] 89.8% | [9] 94.5% | [10] 115% | [11] 120% | [12] 105% | [13] 105% | [14] 95.8% | [15] 120% | [16] 109% | [17] 92.2% | [18] 122% | [19] 95.3% | [20] 17.2%

COc1cc(/C=C/c2cn[nH]c2-c2ccc(C)cc2)cc(OC)c1OC
active: [2] 6.79% | [11] 2.13%
inactive: [1] 23% | [3] 29.5% | [4] 48.2% | [5] 22.6% | [6] 28.2% | [7] 12% | [8] 32.8% | [9] 40.6% | [10] 56.8% | [12] 47.8% | [13] 51.2% | [14] 45.9% | [15] 66% | [16] 49.4% | [17] 32.6% | [18] 33.8% | [19] 24.8% | [20] 22.8%

CCOc1ccc(/C=C/C(=O)c2cccc(OCCCOc3cccc(C(=O)/C=C/c4ccc(OCC)cc4)c3)c2)cc1
inactive: [1] 75.9% | [2] 94.2% | [3] 83.9% | [4] 92.1% | [5] 103% | [6] 75.2% | [7] 75.2% | [8] 57.9% | [9] 83.5% | [10] 87.1% | [11] 106% | [12] 76.9% | [13] 79.5% | [14] 73.4% | [15] 120% | [16] 79.4% | [17] 78% | [18] 73.4% | [19] 67.9% | [20] 73.5%

COc1ccc2[nH]cc(-c3nonc3-c3c[nH]c4ccc(Br)cc34)c2c1
active: [2] 5.38% | [9] -33.4%
inactive: [1] 19.9% | [3] 58.6% | [4] 62.9% | [5] 42.2% | [6] 39.8% | [7] 78.1% | [8] 56% | [10] 84.1% | [11] 73.1% | [12] 29.9% | [13] 67.7% | [14] 36.5% | [15] 49.9% | [16] 38.7% | [17] 24.8% | [18] 51.4% | [19] 38.6% | [20] 28.3%

COc1ccc(-c2nc3ccc(C)cc3c3c2c(=O)n(C)c(=O)n3C)cc1OC
inactive: [1] 108% | [2] 108% | [3] 92.9% | [4] 98.7% | [5] 96.9% | [6] 97.5% | [7] 103% | [8] 89.5% | [9] 95.6% | [10] 112% | [11] 123% | [12] 102% | [13] 98% | [14] 106% | [15] 106% | [16] 97.7% | [17] 88.4% | [18] 94% | [19] 92.3% | [20] 101%

COc1ccc(-c2cc(C(=O)N3N=C(c4ccc(N)cc4)CC3c3ccc(Cl)cc3)c3ccccc3n2)cc1 (stereo not given)
active: [2] -11.7% | [3] 5.79% | [18] -1.93%
inactive: [1] 21.4% | [4] 48.3% | [5] 15.2% | [6] 26.1% | [7] 25.9% | [8] 38.3% | [9] 33% | [10] 63.4% | [11] 20.1% | [12] 41% | [13] 41% | [14] 45.3% | [15] 35.6% | [16] 43.6% | [17] 28.3% | [19] 16.5% | [20] 20.5%

— PubChem BioAssay (NCI)
